For twelve molecules, outcome and AC50 results are on record in PubChem BioAssay (EPA / NIEHS).

Molecules are shown by their SMILES. Where “and” joins values, the source holds several entries; their conditions need not be identical. Equal values may be shown once. Results filed as inconclusive are left out. Some compounds were tested as several samples or in several runs, with calls that do not always agree. Calls of active or inactive are those of the source. Rule for the calls, unless noted: active = hit-call score of the fitted dose curve at least 0.9, where 1 is the maximum; inactive = score below 0.9.

Assay [1] deals with human Vitamin D Receptor (VDR), VDR (gene 7421) (UniProt P11473). The assay is described as follows: ATG_VDR_TRANS: Attagene TRANS-FACTORIAL HepG2 Assay for human Vitamin D Receptor (VDR) (AID 2283022; active = hit-call score of the fitted dose curve at least 0.9, where 1 is the maximum). Summed up:
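Transactivation by an exogenous VDR-Gal4 chimera in transiently transfected HepG2 cells was measured as reporter transcript level 24 hours after chemical treatment. RT-PCR products were analysed by capillary electrophoresis and fitted in the positive direction relative to DMSO.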

Read-out in assay [2]: Interleukin-8 (IL8), CXCL8 (gene 3576)
The assay is described as follows: BSK_3C_IL8: BioMAP Diversity Plus: 3C Assay for Interleukin-8 (IL8) Biomarker Activity (AID 2283020). The settings on record: primary human endothelial cells (HUVEC); actives raise or lower the signal. The essentials: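 Primary human umbilical vein endothelial cells were dosed for 24 h. IL-8 was quantified by ELISA and fitted bidirectionally against DMSO. Cytotoxicity was assessed in parallel cultures by SRB staining at 560 nm.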

Read-out in assay [3]: Monokine induced gamma interferon (MIG), CXCL9 (gene 4283)
In words: BSK_3C_MIG: BioMAP Diversity Plus: 3C Assay for Monokine induced gamma interferon (MIG) Biomarker Activity (AID 2283021). The settings on record: primary human endothelial cells (HUVEC); actives raise or lower the signal. The essentials: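 HUVEC primary endothelial cultures dosed with chemical; MIG quantified by ELISA at 24 h. Data fitted bidirectionally against DMSO control, with parallel SRB total-protein staining for cytotoxicity.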

Assay [4] can be described thus: BSK_3C_SRB: Viability Assessment in the BioMAP Diversity Plus: 3C Assay (AID 2283023).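 Note: fitted both ways against DMSO so a hit may be signal rise or drop.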 The settings on record: primary human endothelial cells (HUVEC). The essentials: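 Cytotoxicity readout in parallel HUVEC 3C cultures: after 24 h compound exposure, cells fixed with 10% TCA, stained with 0.1% SRB and read at 560 nm. Gain or loss relative to DMSO fitted.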
Read-out in assay [5]: Matrix Metallopeptidase 1 (MMP1), MMP1 (gene 4312)
The assay is described as follows: BSK_BE3C_MMP1: BioMAP Diversity Plus: BE3C Assay for Matrix Metallopeptidase 1 (MMP1) Biomarker Activity (AID 2283024). The settings on record: primary human bronchial epithelial cells; actives raise or lower the signal. Summed up: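 Human primary bronchial epithelial cells (BE3C system) dosed for 24 h; MMP-1 quantified by ELISA. Bidirectional fit against DMSO; cytotoxicity tracked in parallel cultures by SRB total-protein staining.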

Read-out in assay [6]: Pselectin, SELP (gene 6403)
The assay is described as follows: BSK_4H_Pselectin: BioMAP Diversity Plus: 4H Assay for Pselectin Biomarker Activity (AID 2283026). The settings on record: primary human endothelial cells (HUVEC); actives raise or lower the signal. The essentials: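 Primary human umbilical vein endothelial cells were treated 24 h, and cell-surface P-selectin was then quantified by ELISA. Bidirectional fit versus DMSO; cytotoxicity checked in parallel cultures by SRB total-protein staining.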

Assay [7] can be described thus: BSK_4H_SRB: Viability Assessment in the BioMAP Diversity Plus: 4H Assay (AID 2283027).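 Note: cells exposed to compound for 24 h before staining.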 The settings on record: primary human endothelial cells (HUVEC). Summed up: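 Absorbance at 560 nm of SRB-stained total protein served as the viability read-out in confluent primary human umbilical vein endothelium 24 h after chemical treatment. Curves were fitted bidirectionally against DMSO as negative control.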

Assay [8] in a line: BSK_BE3C_SRB: Viability Assessment in the BioMAP Diversity Plus: BE3C Assay (AID 2283028). The settings on record: primary human bronchial epithelial cells. Summed up: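 Cytotoxicity read-out: SRB (0.1%) staining of TCA-fixed (10%) human lung bronchial epithelial cells, absorbance 560 nm, 24 h post-dosing. Curves fitted both directions relative to DMSO.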
Read-out in assay [9]: Thrombomodulin, THBD (gene 7056)
The assay is described as follows: BSK_3C_Thrombomodulin: BioMAP Diversity Plus: 3C Assay for Thrombomodulin Biomarker Activity (AID 2283029). The settings on record: primary human endothelial cells (HUVEC); actives raise or lower the signal. The essentials:
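Human umbilical vein endothelial cells were exposed to chemicals for 24 h; cell-surface thrombomodulin quantified by ELISA, with bidirectional fitting against DMSO baseline.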

Read-out in assay [10]: Urokinase-type plasminogen activator receptor (uPAR), PLAUR (gene 5329)
The assay is described as follows: BSK_4H_uPAR: BioMAP Diversity Plus: 4H Assay for Urokinase-type plasminogen activator receptor (uPAR) Biomarker Activity (AID 2283030). The settings on record: primary human endothelial cells (HUVEC); actives raise or lower the signal. Summed up: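 uPAR level read by ELISA on HUVEC cultures (BioMAP 4H) 24 h post-dosing, analyzed for gain or loss relative to DMSO. Parallel SRB staining assessed overt cytotoxicity.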

Read-out in assay [11]: Vascular endothelial growth factor receptor 2 (Homo sapiens) (UniProt P35968)
The assay is described as follows: BSK_4H_VEGFRII: BioMAP Diversity Plus: 4H Assay for Vascular endothelial growth factor receptor 2 (VEGFR2) Biomarker Activity (AID 2283031).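 For AC50: cell-surface VEGFR2 protein level quantified by ELISA.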 The note with it: primary human endothelial cells (HUVEC); actives raise or lower the signal. Summed up:
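Measured by ELISA after 24 h of compound treatment: VEGFR2 on primary human umbilical vein endothelial cells, fitted in both directions relative to DMSO. Parallel cultures received SRB staining (560 nm) for overt cytotoxicity.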

Read-out in assay [12]: Human Leukocyte Antigen - DR isotype (HLADR), HLA-DRA (gene 3122)
In words: BSK_BE3C_HLADR: BioMAP Diversity Plus: BE3C Assay for Human Leukocyte Antigen - DR isotype (HLADR) Biomarker Activity (AID 2283032). The settings on record: primary human bronchial epithelial cells; actives raise or lower the signal. Summed up:
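Human primary bronchial epithelial cells (BE3C system) exposed to compound for 24 hours; cell-surface HLA-DR measured by ELISA, fitted bidirectionally relative to DMSO. Total protein by SRB in parallel cultures tracked cytotoxicity.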

Read-out in assay [13]: Vascular cell adhesion molecule 1 (VCAM1), VCAM1 (gene 7412)
In words: BSK_4H_VCAM1: BioMAP Diversity Plus: 4H Assay for Vascular cell adhesion molecule 1 (VCAM1) Biomarker Activity (AID 2283033). The note with it: primary human endothelial cells (HUVEC); actives raise or lower the signal. Summed up: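 Primary human umbilical vein endothelial cells, 4H stimulation system, treated for 24 h; cell-surface VCAM-1 quantified by ELISA. Bidirectional fitting against DMSO; cytotoxicity tracked by SRB total-protein staining in parallel cultures.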

Read-out in assay [14]: Interferon-gamma inducible Protein 10 (IP10), CXCL10 (gene 3627)
The assay is described as follows: BSK_BE3C_IP10: BioMAP Diversity Plus: BE3C Assay for Interferon-gamma inducible Protein 10 (IP10) Biomarker Activity (AID 2283034). The settings on record: primary human bronchial epithelial cells; actives raise or lower the signal. The essentials:
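Primary human bronchial epithelial cells, with IP-10 measured by ELISA 24 hours after chemical dosing. Bidirectional fit against DMSO; cytotoxicity checked by SRB total protein staining in parallel cultures.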

Read-out in assay [15]: Monokine induced gamma interferon (MIG), CXCL9 (gene 4283)
The assay is described as follows: BSK_BE3C_MIG: BioMAP Diversity Plus: BE3C Assay for Monokine induced gamma interferon (MIG) Biomarker Activity (AID 2283035).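 Note: MIG protein measured by ELISA in BE3C cultures after 24 h of dosing.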 The note with it: primary human bronchial epithelial cells; actives raise or lower the signal. Summed up: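 MIG level was determined by ELISA after 24 h chemical treatment of primary human bronchial epithelial cells. Values were fitted bidirectionally with DMSO as the negative control and activity baseline.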

Read-out in assay [16]: Plasminogen activator inhibitor-1 (PAI1), SERPINE1 (gene 5054)
The assay is described as follows: BSK_BE3C_PAI1: BioMAP Diversity Plus: BE3C Assay for Plasminogen activator inhibitor-1 (PAI1) Biomarker Activity (AID 2283037). The settings on record: primary human bronchial epithelial cells; actives raise or lower the signal. The essentials:
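Primary human bronchial epithelial cells (BE3C system) exposed 24 h; PAI-1 quantified by ELISA. Parallel sulforhodamine B staining of total protein flags cytotoxicity. Bidirectional fit versus DMSO.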

Read-out in assay [17]: Urokinase-type plasminogen activator receptor (uPAR), PLAUR (gene 5329)
The assay is described as follows: BSK_BE3C_uPAR: BioMAP Diversity Plus: BE3C Assay for Urokinase-type plasminogen activator receptor (uPAR) Biomarker Activity (AID 2283039).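 Note: uPAR protein level measured by ELISA on the cells; cells exposed to compound for one day before measurement.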 The settings on record: primary human bronchial epithelial cells; actives raise or lower the signal. The essentials:
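Primary human bronchial epithelial cells dosed for 24 h; uPAR quantified by ELISA with bidirectional fitting against DMSO. Overt cytotoxicity assessed in parallel cultures by SRB total-protein staining (0.1% SRB, 560 nm).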

Chain of human Vitamin D Receptor (VDR), VDR (gene 7421) (P11473 whole entry, looked up, the tested form may be a part): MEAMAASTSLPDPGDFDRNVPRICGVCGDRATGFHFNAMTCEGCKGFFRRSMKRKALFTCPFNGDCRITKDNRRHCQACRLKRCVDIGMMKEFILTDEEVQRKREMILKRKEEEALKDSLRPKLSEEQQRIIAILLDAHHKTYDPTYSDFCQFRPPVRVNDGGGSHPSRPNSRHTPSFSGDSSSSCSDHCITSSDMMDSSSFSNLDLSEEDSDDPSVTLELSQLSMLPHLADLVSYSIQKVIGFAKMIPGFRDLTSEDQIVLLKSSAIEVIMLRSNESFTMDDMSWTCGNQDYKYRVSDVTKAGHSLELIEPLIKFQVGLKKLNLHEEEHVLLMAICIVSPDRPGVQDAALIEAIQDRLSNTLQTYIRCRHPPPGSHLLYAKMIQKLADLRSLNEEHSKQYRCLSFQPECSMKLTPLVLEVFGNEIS

Regarding `C(=C(c1ccccc1)c1ccccc1)c1ccccc1`, the result in assay [1] was inactive.
On to `CNC(=S)NC`, for which the outcome in assay [1] was inactive.
Consider `c1ccc(B(c2ccccc2)c2ccccc2)cc1`, for which, in assay [1], the molecule was called inactive.
As to `O=S(=O)(O)C(F)(F)C(F)(F)C(F)(F)C(F)(F)C(F)(F)C(F)(F)C(F)(F)F`, the outcome in assay [2], in assay [3], in assay [4], in assay [6], in assay [7] and in assay [8] was inactive. The result in assay [9], in assay [10], in assay [11], in assay [12], in [13] and in assay [14] was inactive. Besides, the outcome in [15], in assay [16] and in assay [17] was inactive. The half-maximal activity concentration (AC50) in [5] was 8.64 µM (active) and 15.6 µM (active).
As to `O=P(O)(O)OCCC(F)(F)C(F)(F)C(F)(F)C(F)(F)C(F)(F)C(F)(F)F`, the outcome in assay [2], in assay [3], in assay [4], in assay [5], in assay [6] and in [7] was inactive. The result in assay [8], in assay [9], in [10], in assay [11], in [12] and in assay [13] was inactive. Also, the outcome in assay [14], in assay [15], in assay [16] and in assay [17] was inactive. The concentration at half-maximal activity (AC50) in assay [13] is 6.01 µM (active).
Take `OCC(F)(F)C(F)(F)C(F)(F)F`: the result in assay [2], in [3], in [4], in assay [5], in [6] and in assay [7] was inactive. For the same molecule, the outcome in assay [8], in assay [9], in assay [10], in assay [11], in [12] and in assay [13] was inactive. Besides, the outcome in assay [15] and in [16] was inactive.
Consider `CC(C)=CCCC(C)CCOC(=O)C(C)C` (stereo not given), for which the call in assay [1] was inactive.
On the same count and under the same terms, as for `CCCCCCOC(=O)c1ccccc1`, the entry is “inactive”.
On the same count and under the same terms, for `C1COCCN1` the value was “inactive”.
In the case of `O=C(O)C(F)(F)C(F)(F)OC(F)(F)F`, the result in assay [2], in [3], in [4], in assay [5], in [6] and in assay [7] was inactive. The result in assay [8], in assay [10], in assay [11], in [12], in assay [13] and in assay [14] was inactive. The result in assay [15], in [16] and in assay [17] was inactive. The AC50 in assay [11] is 2.45 µM (active).
In the case of `Nc1ccc(Oc2cccc(Oc3ccc(N)cc3)c2)cc1`, the outcome in assay [1] was inactive.
For `O=C(O)C(F)(OC(F)(F)C(F)(OC(F)(F)C(F)(OC(F)(F)C(F)(F)C(F)(F)F)C(F)(F)F)C(F)(F)F)C(F)(F)F` (stereo not given), the outcome in assay [2], in assay [3], in assay [4], in [5], in assay [6] and in [7] was inactive. Moreover, the outcome in [8], in assay [9], in assay [10], in [11], in assay [12] and in assay [13] was inactive. In addition, the outcome in assay [15], in [16] and in [17] was inactive.
